From publication PMC4336329 (PLoS ONE, 2015) come the findings set out here.

The structures appear in SMILES notation. Among all 310,000 compounds or so, about 14,000 (4.5%) showed an effect of 50% or more. The effect is printed as a negative number. Only a selection was taken, and strong results are over-represented in it overall.
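Also: peak tail current of the secondary pulse compared with the same well before compound.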

Chain of human ether-à-go-go-related gene (hERG) potassium channel (Q12809 whole entry, looked up): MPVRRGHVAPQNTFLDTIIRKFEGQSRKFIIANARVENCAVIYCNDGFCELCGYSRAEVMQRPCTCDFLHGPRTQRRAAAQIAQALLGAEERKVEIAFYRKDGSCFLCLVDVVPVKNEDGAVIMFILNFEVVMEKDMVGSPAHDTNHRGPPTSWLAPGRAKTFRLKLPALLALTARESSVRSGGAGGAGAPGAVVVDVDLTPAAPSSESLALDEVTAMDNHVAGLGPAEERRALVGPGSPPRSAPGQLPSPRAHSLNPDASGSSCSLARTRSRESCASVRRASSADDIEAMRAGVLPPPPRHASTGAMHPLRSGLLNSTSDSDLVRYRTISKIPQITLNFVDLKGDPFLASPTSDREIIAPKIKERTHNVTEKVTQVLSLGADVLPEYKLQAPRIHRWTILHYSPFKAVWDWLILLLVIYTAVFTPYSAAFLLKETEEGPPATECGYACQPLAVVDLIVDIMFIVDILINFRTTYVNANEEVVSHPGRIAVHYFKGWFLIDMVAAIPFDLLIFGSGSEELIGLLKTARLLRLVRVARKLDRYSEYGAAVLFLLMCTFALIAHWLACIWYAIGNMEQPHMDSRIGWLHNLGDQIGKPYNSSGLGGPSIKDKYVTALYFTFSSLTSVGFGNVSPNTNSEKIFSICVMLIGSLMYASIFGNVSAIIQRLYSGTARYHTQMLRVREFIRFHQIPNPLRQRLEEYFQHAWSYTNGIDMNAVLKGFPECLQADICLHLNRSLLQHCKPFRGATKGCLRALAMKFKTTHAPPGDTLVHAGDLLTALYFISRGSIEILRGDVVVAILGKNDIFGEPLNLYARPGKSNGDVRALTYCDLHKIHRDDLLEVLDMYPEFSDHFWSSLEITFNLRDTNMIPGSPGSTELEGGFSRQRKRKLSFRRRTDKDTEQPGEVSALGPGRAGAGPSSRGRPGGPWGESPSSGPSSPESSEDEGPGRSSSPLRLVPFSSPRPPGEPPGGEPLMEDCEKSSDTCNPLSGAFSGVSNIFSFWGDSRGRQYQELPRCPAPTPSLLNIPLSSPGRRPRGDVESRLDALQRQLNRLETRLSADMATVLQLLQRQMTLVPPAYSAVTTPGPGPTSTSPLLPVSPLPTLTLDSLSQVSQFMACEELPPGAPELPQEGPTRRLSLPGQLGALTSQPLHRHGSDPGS

The experiment concerns the target human ether-à-go-go-related gene (hERG) potassium channel (human, UniProt Q12809). Kind of experiment: primary screen, population patch clamp on CHO cells stably expressing hERG; higher = less effect of the substance.
In the case of `COc1ccccc1C(c1nnnn1Cc1ccccc1)N1CCN(c2nc3ccccc3s2)CC1.Cl` (centres unmarked), the “hERG current change (%, negative = inhibition) at 10uM” value was 23.1%.

Consider `O=C(CCC1COc2ccccc2O1)N1CCCC1` (centres unmarked), for which the “hERG current change (%, negative = inhibition) at 10uM” value is reported as -3.13%.

Take `C=CCN1C(=O)/C(=C2/Sc3ccccc3N2C)SC1=Nc1c(C)n[nH]c1C`: the “hERG current change (%, negative = inhibition) at 10uM” value is reported as -3.99%.

Take `COc1ccc(N2CC(O)(c3ccc(OC(F)F)cc3)[N+]3=C2CCCC3)cc1.[Br-]` (centres unmarked): the “hERG current change (%, negative = inhibition) at 10uM” value is recorded as -70%.

As to `C#Cc1ccc([C@@H]2C=C(C(=O)NCc3ccccc3)O[C@H](OCc3ccc(CO)cc3)C2)cc1`, the “hERG current change (%, negative = inhibition) at 10uM” value is reported as 6.15%.

`COc1ccc(C(=O)C2CCN(CC(=O)NCc3ccccc3)CC2)cc1`: the “hERG current change (%, negative = inhibition) at 10uM” value is on record as -46.3%.

As for `O=C(c1ccco1)N1CCN(C(=O)c2cc(-c3ccc(F)cc3)no2)CC1`, the “hERG current change (%, negative = inhibition) at 10uM” value was -65.1%.

As to `Cc1ccc(C(CNS(=O)(=O)c2ccccc2)N2CCN(C)CC2)cc1` (centres unmarked), the “hERG current change (%, negative = inhibition) at 10uM” value was -53.6%.

Consider `Nc1nnc(SCC(=O)NC2CCCCC2)n1-c1ccccc1`, for which the “hERG current change (%, negative = inhibition) at 10uM” value is listed as 6.78%.

As to `CCOCC(=O)Nc1ccccc1C(=O)N1CCOCC1`, the “hERG current change (%, negative = inhibition) at 10uM” value is listed as -0.166%.

With `Cc1cc(C(C)(C)CC(C)(C)C)ccc1OCCOCC[N+](C)(C)Cc1ccccc1.[Cl-]`, the “hERG current change (%, negative = inhibition) at 10uM” value is listed as -80.9%.

Turning to `O=C(CN1C(=O)CNC1=O)Nc1cccc(C(F)(F)F)c1`, the “hERG current change (%, negative = inhibition) at 10uM” value is reported as 8.56%.

For `COC(=O)c1[nH]c2ccc(Cl)cc2c1NC(=O)C1CC1`, the “hERG current change (%, negative = inhibition) at 10uM” value is given as 17.1%.

Regarding `Cc1cc(C(=O)NCCC2=CCCCC2)c(C)o1`, the “hERG current change (%, negative = inhibition) at 10uM” value was 7.75%.

On to `COc1cc(/C=N/NC(=O)CN2CCCCC2)ccc1OCc1ccccc1`, for which the “hERG current change (%, negative = inhibition) at 10uM” value was -64.1%.

On to `CN1C(C(=O)NCc2ccc(OC(F)(F)F)cc2)CC2Cn3c(nc4cc5ccccc5cc43)C21` (centres unmarked), for which the “hERG current change (%, negative = inhibition) at 10uM” value is listed as -69.4%.

With `CN1CC2(C(=O)c3ccccc3)CN(C)CC(C(=O)c3ccccc3)(C1)C2`, the “hERG current change (%, negative = inhibition) at 10uM” value is -53%.

`COc1ccc2[nH]cc(C(=O)CN3CCCCC3)c2c1`: the “hERG current change (%, negative = inhibition) at 10uM” value was -8.72%.

In the case of `Cc1csc(SCC(=O)Nc2cc(S(=O)(=O)N3CCOCC3)ccc2N2CCOCC2)n1`, the “hERG current change (%, negative = inhibition) at 10uM” value is -45.8%.

For `CCOC(=O)c1c(NC(C)=O)sc2c1CCN(Cc1ccccc1)C2.Cl`, the “hERG current change (%, negative = inhibition) at 10uM” value was found to be -20.5%.

Consider `Cc1ccc(-c2nnc3c4ccccc4c(C)nn23)cc1S(=O)(=O)N1CCN(CCO)CC1`, for which the “hERG current change (%, negative = inhibition) at 10uM” value is -32.9%.

For the compound `OCCSc1nc2ccccc2n1CCOc1ccccc1`, the “hERG current change (%, negative = inhibition) at 10uM” value stood at 4.02%.

In the case of `COc1ccc(CNc2ncnc3cc(OC)c(OC)cc23)cc1`, the “hERG current change (%, negative = inhibition) at 10uM” value is -3.69%.

Turning to `CCOC(=O)c1nnn(-c2nonc2N)c1COc1c(C=O)cccc1OC`, the “hERG current change (%, negative = inhibition) at 10uM” value is listed as -6.2%.

For `Cc1cc(NO)c(C(C)C)cc1N=O`, the “hERG current change (%, negative = inhibition) at 10uM” value is reported as -2.87%.

As to `O=C(Nc1ccc(N2CCN(C(=O)c3ccccc3)CC2)c(Cl)c1)c1ccco1`, the “hERG current change (%, negative = inhibition) at 10uM” value is given as -29.5%.

Take `CO/N=C/c1ccc(N2CCN(C(=O)c3ccc(F)cc3)CC2)c([N+](=O)[O-])c1`: the “hERG current change (%, negative = inhibition) at 10uM” value is recorded as -78.3%.

Turning to `CC(=O)N1c2ccccc2CCc2ccc([N+](=O)[O-])cc21`, the “hERG current change (%, negative = inhibition) at 10uM” value is listed as 2.5%.

Turning to `CCn1cc(CN2CCN(CCc3ccccc3)C(CCO)C2)c(C)n1` (centres unmarked), the “hERG current change (%, negative = inhibition) at 10uM” value is -31%.

Take `O=C(CNc1ccc2ccccc2c1)N/N=C/c1ccncc1`: the “hERG current change (%, negative = inhibition) at 10uM” value is -8.31%.

With `CCN(CC)CCCNc1cc(C(F)(F)F)c(C#N)c2nc3ccccc3n12`, the “hERG current change (%, negative = inhibition) at 10uM” value was -18.4%.

`Nc1ccccc1SCC1CSc2nc3ccccc3c(=O)n21` (centres unmarked): the “hERG current change (%, negative = inhibition) at 10uM” value was found to be -45.2%.

With `Cc1cc(Cl)ccc1C(=O)C1CCCN(C(=O)c2ccc3ncccc3c2)C1` (centres unmarked), the “hERG current change (%, negative = inhibition) at 10uM” value came to -29.5%.

Take `COc1ccc(NC(=O)CN2CCC(C(=O)c3ccc(C)cc3)CC2)c(OC)c1`: the “hERG current change (%, negative = inhibition) at 10uM” value is given as -29.8%.

Consider `O=C(COc1ccc(Cl)cc1)N1CCN(c2ccc([N+](=O)[O-])c(N3CCCCC3)c2)CC1`, for which the “hERG current change (%, negative = inhibition) at 10uM” value was 2.92%.

Take `COc1ccc(S(=O)(=O)N2CCOC23CCN(S(=O)(=O)c2cc(C)ccc2OC)CC3)cc1`: the “hERG current change (%, negative = inhibition) at 10uM” value is reported as 26.8%.

As to `O=c1c2ccccc2[nH]c(=S)n1-c1ccc2c(c1)OCO2`, the “hERG current change (%, negative = inhibition) at 10uM” value is given as 13.1%.

As for `C/C(=N/NC(=O)c1ccncc1)c1ccc2c(c1)OCO2`, the “hERG current change (%, negative = inhibition) at 10uM” value was 13.8%.

Take `CCCCn1c(CN2CCN(C(=O)OCC)CC2)nc2c1c(=O)n(C)c(=O)n2C`: the “hERG current change (%, negative = inhibition) at 10uM” value was -18.1%.

On to `O=C(c1ccncc1)c1ccc(N2CCN(C3CC(=O)N(Cc4cccs4)C3=O)CC2)cc1` (centres unmarked), for which the “hERG current change (%, negative = inhibition) at 10uM” value is on record as -79.3%.

Regarding `COCCCN1CN(Cc2ccccc2)CNC1=S`, the “hERG current change (%, negative = inhibition) at 10uM” value is listed as 5.46%.

In the case of `Cc1ccc(C)c(NC(=S)NC(C)C(c2cccs2)N2CCOCC2)c1` (centres unmarked), the “hERG current change (%, negative = inhibition) at 10uM” value was 8.4%.

`CC(C)SCC(=O)Nc1ncc2c(n1)-c1ccccc1CC2`: the “hERG current change (%, negative = inhibition) at 10uM” value was 7.72%.

`N#CCCN1CCN(C(=S)c2ccc(-c3cc(Cl)ccc3Cl)o2)CC1`: the “hERG current change (%, negative = inhibition) at 10uM” value came to -12.3%.

In the case of `CCCn1c(SCC(=O)NCc2ccccc2)n[nH]c1=O`, the “hERG current change (%, negative = inhibition) at 10uM” value was 7.49%.

Consider `CCc1nc(SCc2ccccn2)c2c(=O)n(C)c(=O)n(C)c2n1`, for which the “hERG current change (%, negative = inhibition) at 10uM” value was 0.896%.

Regarding `COCCNC(=O)/C(C#N)=C/c1ccc(O)c([N+](=O)[O-])c1`, the “hERG current change (%, negative = inhibition) at 10uM” value came out at 14.7%.

On to `COc1ccc(NC(=O)CN2CCN(c3ccc(C)cc3C)CC2)cc1`, for which the “hERG current change (%, negative = inhibition) at 10uM” value is given as -60.7%.

Take `CC1(C)Cc2c(cnn2-c2ccc(F)cc2)C(NC(=O)c2cnccn2)C1` (centres unmarked): the “hERG current change (%, negative = inhibition) at 10uM” value amounted to -37.6%.

For `COc1ccc(CCN2CN(S(=O)(=O)c3ccccc3)c3nc4ccccc4nc32)cc1OC`, the “hERG current change (%, negative = inhibition) at 10uM” value was determined as -0.784%.

As for `Cc1ccc(NC(=O)N(Cc2cccnc2)Cc2ccco2)cc1C`, the “hERG current change (%, negative = inhibition) at 10uM” value turned out to be -27.2%.

As to `O=C(NCCN1CCOCC1)c1ccc2c(c1)N(Cc1ccc(Cl)cc1)CCS2`, the “hERG current change (%, negative = inhibition) at 10uM” value is recorded as -29.8%.

For `Cc1cc(C(=O)CSc2nc(N)cc(N)n2)c(C)n1-c1cccc(C(F)(F)F)c1`, the “hERG current change (%, negative = inhibition) at 10uM” value is listed as -64.4%.
